Assay outcomes deposited in PubChem by National Center for Advancing Translational Sciences (NCATS).
NS1 function inh = influenza NS1 inhibition | Potency, µM (top dose mostly 46.1 µM), inactives show at the top dose activity, positive = more growth | actives 0.4% (n = 270,000); calls by dose curve; also: potency is read from the fitted curve at half-maximal effect; actives are rising curves; nearly all actives have a fitted effect of over 50% in size
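Read-out: OD600 growth recovery of NS1-expressing budding yeast. Cells grown overnight at 30C in -URA glucose medium, washed, resuspended and diluted 1:100 in 2% galactose assay medium, pH 6.0. Same strain lacking NS1 served as positive control.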
Pf growth 48h = P. falciparum growth inhibition at 48 hours (one generation) | AID 504832 | P. falciparum luciferase growth in erythrocytes, 48 h | actives 5.9% (n = 310,000) | Potency, µM (top dose mostly 28.7 µM), inactives show top-dose activity change, negative = inhibition, usual class: inhibitors; also: potency is read from the fitted curve at half-maximal effect; % is scaled to controls: 0 for no effect and ±100 for the full control effect
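Luminescence readout; reporter = integrated firefly luciferase in P. falciparum. RBC culture at 2% hematocrit, 0.1% parasitemia final, 37 C/5% CO2; decreased signal taken as growth inhibition.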
Pf growth 96h = inhibits malaria parasite growth, 96 h | P. falciparum luciferase reporter growth, 96 h | Potency, µM (series often up to 28.7 µM), for inactives: top-dose activity change, negative = inhibition, actives largely listed as inhibitors | actives 6.9% (n = 320,000) | AID 504834; also: potency is read from the fitted curve at half-maximal effect; % is scaled to controls: 0 for no effect and ±100 for the full control effect
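Two parasite generations (96 h, 37 C, 5% CO2) of compound exposure in infected erythrocytes (0.05% parasitemia, 2% hematocrit). Luciferase-reporter P. falciparum; decreased luminescence indicates inhibited growth, aimed at apicoplast-acting delayed death.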
Shiga inhibitor = inhibitors of Shiga toxin in Vero cells | Vero cells, Shiga toxin protein synthesis inhibition reporter | inhibition, % at 38.7 µM | actives 9.2% (n = 290,000) | AID 2315; in the data active = inhibition mostly above about 28%, no sharp cut-off; inactive = mostly below about 43%; also: 0% is about no effect
Cycloheximide cs = counter-screen hit for Shiga toxin inhibitors, cycloheximide; actives 12% (n = 300,000); cell reporter, cycloheximide protein synthesis inhibition counterscreen; max response, %; AID 2314; in the data active = max response mostly above about 13%, no sharp cut-off; inactive = mostly below about 14%; also: read at 38.3 µM for the half of the compounds with a filed dose; 0% is about no effect
SARS PLP yeast = blocks SARS-CoV papain-like protease in a yeast assay; S. cerevisiae expressing SARS-CoV PLpro, growth rescue; actives 0.19% (n = 330,000); Potency, µM (series often up to 32.9 µM), for the others: at the top dose activity, positive = growth rescue, actives largely listed as activators; calls by dose curve; also: potency is read from the fitted curve at half-maximal effect; 0% is about no effect; nearly all actives have a fitted effect of over 55% in size
Active calls of the source: *; i = inactive; ? = inconclusive; nt = no result given. An excerpt weighted towards active compounds, which were near 21% of everything screened. Unless noted, calls follow the shape of the dose curve; as a rule, active = well fitted inhibition curve with a large enough effect; inconclusive = small, poorly fitted or top-dose-only effect, or another doubt; inactive = no such curve, though single readings can be large or run the other way.

SMILES	NS1 function inh	Pf growth 48h	Pf growth 96h	Shiga inhibitor	Cycloheximide cs	SARS PLP yeast
Cc1nnc(SCC(=O)N2c3ccccc3C(C)(c3ccccc3)CC2(C)C)s1 (stereo not drawn)	-15%	10µM*	12µM*	-7	-2	-48%
O=C(O)c1cc(-c2cccc(Cl)c2)nc2nc(N3CCCCC3)sc12	?	-17%	-25%	9	-3	4%
Cc1ccc(C)c(NC(=O)c2cc(C)nc3ccccc23)c1	-18%	30%	2%	nt	-1	-3%
CC(N1CCOC1=O)S(=O)(=O)c1ccccc1 (stereo not drawn)	7%	nt	23%	8	-2	11%
CNC(=S)N1N=C(c2ccc(C)cc2)CC1c1ccc(OC)cc1 (stereo not drawn)	-12%	-7%	13%	11	-2	2%
C=CCC(=O)NC1CC(C)(C)Cc2c1cnn2-c1ccc(C)cc1 (stereo not drawn)	-12%	-7%	?	31	5	0%
Cc1ccc(C)n1-c1ccc(C(=O)Nc2ccccc2F)cc1	nt	-31%	-65%	102*	57*	-2%
CCc1noc(C)c1C(=O)N1CC(C)OC(C)C1 (stereo not drawn)	2%	15%	16%	-26	-3	-15%
Cc1ccccc1OCC(=O)N(Cc1nc(-c2ccccc2)no1)C(C)C	-21%	?	-8%	-1	-1	-3%
COc1ccc(CCC(C)NC(=O)CCc2ccccc2)c(OC)c1 (stereo not drawn)	-46%	9.3µM*	?	-10	-4	-1%
O=C(CCN1CCCCCC1)Nc1ccc(F)cc1	0%	-15%	?	-20	18	6%
CC(C)CNC(=O)C1CCN(S(=O)(=O)c2ccc3c(c2)OCCO3)CC1	nt	-26%	-25%	nt	nt	3%
CC(C)CC(c1nnnn1CCc1ccccc1)N1CCN(C(=O)c2ccco2)CC1 (stereo not drawn)	-36%	?	?	-3	-5	-4%
CC1C(=O)N(Cc2ccccc2F)c2ccccc2N1C(=O)c1c(F)cccc1F (stereo not drawn)	-10%	?	?	14	-7	-8%
Cc1ccc(Cn2nnc3c(=O)n(CC(=O)c4ccccc4)cnc32)cc1	6%	-11%	-16%	-5	-3	-5%
O=C1CCC(=O)N1CCc1c[nH]c2ccccc12	-4%	?	20%	-5	-4	-2%
CCc1ccc(OCC(=O)N2CCc3ccccc32)cc1	-29%	37%	41%	96*	35*	-6%
Cc1ccccc1-n1ncc2c1CC(C)(C)CC2NC(=O)c1snnc1C (stereo not drawn)	?	?	5.9µM*	-10	-1	-13%
N#Cc1nc(Cc2ccccc2)oc1NCc1ccccc1Cl	-227%	?	nt	41*	48*	-27%
O=C1c2cccc3cccc(c23)C(=O)N1CCc1ccccc1	nt	361%	?	95*	51*	-2%
O=C(NCC(=O)N1CCN(c2ccccc2)CC1)c1cccs1	-5%	62%	7%	21	22*	7%
C1CCC(OCCN2CCN(CCOC3CCCCC3)CC2)CC1	1%	0%	-1%	-11	4	6%
COc1ccc(NC(=O)CS(=O)(=O)c2ccc(Br)cc2)cc1	-5%	nt	8%	-4	5	-1%
Cc1ccccc1OCc1nnc(SCC(=O)Nc2ccc3nc(SCC(=O)Nc4ccccc4)sc3c2)n1C	2%	13µM*	10µM*	23	11	5%
CCOC(=O)C1CCCN(CC(=O)NC2=Nc3ccccc3N=C(C)C2c2ccccc2)C1 (stereo not drawn)	-38%	10µM*	?	-3	2	1%
SMILES	NS1 function inh	Pf growth 48h	Pf growth 96h	Shiga inhibitor	Cycloheximide cs	SARS PLP yeast
COc1cc(C(C)=O)ccc1Oc1ncnc2c1cnn2-c1ccc(C)c(C)c1	-5%	?	?	63*	32*	-15%
CC(=O)c1ccc(N2CCN(C(=O)c3ccc4c(=O)n(-c5ccccc5)c(=O)[nH]c4c3)CC2)cc1	-17%	10µM*	?	11	-2	3%
O=C(NCc1cccs1)C1CCN(S(=O)(=O)c2cccc([N+](=O)[O-])c2)CC1	6%	0%	-5%	-7	-3	3%
COc1ccc(S(=O)(=O)N2CCOCC2)cc1C(=O)N1CCCC1	1%	5%	-15%	-2	-2	-4%
Cc1ccc(C)c(S(=O)(=O)N2CCN(C(C(=O)Nc3ccc(F)cc3)c3ccccc3)CC2)c1 (stereo not drawn)	13%	13µM*	54%	-3	5	-9%
CCC(=O)NCCc1nc2cc(NC(=O)Nc3ccccc3)ccc2n1C	-3%	97%	227%	43*	23	1%
CC(C)NC(=S)NC(=O)/C=C/c1cccc2ccccc12	-2%	-5%	13%	-9	0	-1%
O=Cc1nc(-c2ccc(Cl)cc2)n2ccccc12	2%	32%	36%	-3	9	-4%
COc1ccccc1NS(=O)(=O)c1cc(NC(=O)C(C)(C)C)ccc1N1CCOCC1	nt	?	?	nt	nt	1%
Cc1ccc(S(=O)(=O)NNC(=O)c2ccoc2C)cc1	1%	-9%	33%	-3	-2	1%
O=C(Cc1ccccc1)Nc1ccc(NC(=O)c2cccs2)cc1	nt	-8%	24%	25	15	-6%
C/C(CC(=O)Nc1ccc(N(C)C)cc1)=N\NC(=O)C(=O)NCc1ccccc1	nt	25%	4.7µM*	-15	0	-2%
CC(=O)Nc1ccc(C23CC4CC(CC(C4)C2)C3)cc1	-12%	-11%	67%	26	14	1%
Cn1c(N/N=C/c2cccs2)cc(=O)n(C)c1=O	13%	nt	-6%	22	21*	1%
CCN(CC)C(=S)Nc1ccc(C(=O)OC)cc1	6%	-4%	?	14	-1	0%
COc1ccc(CN2CCN(c3ccccc3)CC2)c(C)c1C	-60%	nt	-14%	-14	-3	8%
Cc1ccc2c(c1)c1c(c(=O)n(-c3ccccc3C)c(=O)n1CC(=O)NCC1CCCO1)n2C (stereo not drawn)	7%	?	9.3µM*	1	-1	0%
O=C(Oc1ccc2ccc(O)cc2c1)c1ccccc1Cl	-44%	140%	88%	44*	32*	-13%
CN(CC(=O)NC1CCCCCCC1)S(=O)(=O)c1cnc[nH]1	nt	-7%	21%	-6	8	3%
Cc1nc2cc(-c3cccc(F)c3)nn2c(C)c1CCC(=O)NC(C)CCc1ccco1 (stereo not drawn)	-50%	nt	10µM*	-8	-4	-10%
COC(=O)c1ccc(C(=O)N2CCCC(Nc3ccc(F)c(F)c3)C2)cc1 (stereo not drawn)	-17%	13%	1%	-7	-3	-5%
CCc1ccc2oc(-c3ccc(NC(C)=O)cc3)nc2c1	-67%	11%	0%	145*	61*	-14%
COc1ccc(NC(=O)Nc2ncccc2C)cc1	-8%	265%	18%	63*	20*	2%
Nc1nc2c(s1)CC(c1ccccc1)CC2 (stereo not drawn)	-36%	21%	5.2µM*	53	15	0%
Nc1ccccc1Nc1nc2ccccc2[nH]1	?	66%	10µM*	34*	27*	-2%
